Inconclusive results are not listed. Where a call stands in place of a potency, no number is given. The source made the active and inactive calls. The call rests on the fitted dose curve; in most records, active means well fitted inhibition curve with a large enough effect; inconclusive means small, poorly fitted or top-dose-only effect; inactive means flat fitted curve, though single readings scatter.
What was measured:
Assay in all cases: qHTS profiling for inhibitors of Plasmodium falciparum proliferation (AID 504749); further: nearly all actives have a fitted effect of over 60% in size
Details in all cases: P. falciparum in erythrocytes, SYBR Green DNA, 72 h; series mostly up to 28.7 µM
CP194 = tested on: CP194
Procedure, shortened: (§1)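 Three-day growth assay of blood-stage parasites in erythrocytes (0.3% parasitemia, 2.5% hematocrit) at 37 C, 5% CO2, quantified by SYBR Green DNA staining after overnight detergent lysis.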

CP201 = tested on: CP201
Procedure, shortened: as §1

CP203 = tested on: CP203
Procedure, shortened: as §1

CP211 = tested on: CP211
Procedure, shortened: as §1

CP215 = tested on: CP215
Procedure, shortened: as §1

CP217 = tested on: CP217
Procedure, shortened: as §1

CP237 = tested on: CP237
Procedure, shortened: as §1

CP238 = tested on: CP238
Procedure, shortened: as §1

CP247 = tested on: CP247
Procedure, shortened: as §1

CP250 = tested on: CP250
Procedure, shortened: as §1

CP252 = tested on: CP252
Procedure, shortened: as §1

CP256 = tested on: CP256
Procedure, shortened: as §1

CP260 = tested on: CP260
Procedure, shortened: as §1

CP262 = tested on: CP262
Procedure, shortened: as §1

CP265 = tested on: CP265
Procedure, shortened: as §1

CP266 = tested on: CP266
Procedure, shortened: as §1

CP268 = tested on: CP268
Procedure, shortened: as §1

CP269 = tested on: CP269
Procedure, shortened: as §1

CP286 = tested on: CP286
Procedure, shortened: as §1

CP291 = tested on: CP291
Procedure, shortened: as §1
Potency means the concentration at half of the fitted maximal effect.

SMILES	Potency (CP194)	outcome (CP201)	outcome (CP203)	Potency (CP211)	Potency (CP215)	Potency (CP217)	Potency (CP237)	outcome (CP238)	Potency (CP247)	outcome (CP250)	outcome (CP252)	outcome (CP256)	outcome (CP260)	outcome (CP262)	Potency (CP265)	outcome (CP266)	outcome (CP268)	outcome (CP269)	outcome (CP286)	outcome (CP291)
CCN(CC)CCNC(=O)c1ccc(N)cc1	inactive	inactive	inactive	inactive	inactive	inactive	inactive	inactive	inactive	inactive	inactive	inactive	inactive	inactive	inactive	inactive	inactive	inactive	inactive	inactive
CC1=C(/C=C/C(C)=C/C=C/C(C)=C/C(=O)Nc2ccc(O)cc2)C(C)(C)CCC1	13.5 µM (active)			10.7 µM (active)	10.7 µM (active)				7.94 µM (active)			inactive								
CCOC(=O)O[C@]1(C(=O)OCCl)CC[C@@H]2[C@H]3CCC4=CC(=O)C=C[C@]4(C)[C@@H]3[C@@H](O)C[C@@]21C	inactive	inactive	inactive	inactive		inactive	inactive	inactive	inactive	inactive	inactive	inactive	inactive	inactive	inactive		inactive	inactive	inactive	inactive
O=C1Nc2ccc(Cl)cc2C(C#CC2CC2)(C(F)(F)F)O1 (stereo not given)		inactive	inactive	inactive		inactive	inactive	inactive	inactive	inactive	inactive	inactive	inactive	inactive	inactive		inactive	inactive	inactive	inactive

Source: PubChem BioAssay (NCATS)
